Reference: PubChem BioAssay (EPA / NIEHS)
Some structures have more than one record in an assay (separate samples or runs), and their calls can disagree. Active and inactive are the calls of the source. How the source made its calls: active means hit-call score of the fitted dose curve at least 0.9, where 1 is the maximum; inactive means score below 0.9.

Read-out: Peroxisomal acyl-coenzyme A oxidase 1 (ACOX1) gene, ACOX1 (gene 51)
Assay: LTEA_HepaRG_ACOX1: Life Technologies and Expression Analysis (LTEA) Assay for Peroxisomal acyl-coenzyme A oxidase 1 (ACOX1) gene using HepaRG (AID 2283467)
Settings: mRNA level, 48 h; actives raise or lower the signal
Experimental: LTEA_HepaRG is a cell based, multiplexed-readout assay that uses HepaRG, a human liver cell line, with measurements taken at 48 hours after chemical dosing on a 96-well plate.LTEA_HepaRG_ACOX1 is one of 102 assay component(s) measured in the LTEA HepaRG cell culture assay. It is a marker of Steatosis.Data from the assay component LTEA_HepaRG_ACOX1 was analyzed into 1 endpoint. This assay endpoint, LTEA_HepaRG_ACOX1, was analyzed with bidirectional fitting relative to DMSO as the negative control and baseline of activity. Using a type of inducible reporter, measures of mRNA induction for gain or loss-of-signal activity can be used to understand regulation of transcription factor activity. To generalize the intended target to other relatable targets, this assay endpoint is annotated to the oxidase intended target family, where the subfamily is steatosis.
A total of 1060 chemcials from the ToxCast library were tested in eight-point concentration-response experiments. Cell culture and cytotoxicity assays were conducted at Thermo Fisher Scientific's Custom Services facility (Madison, WI). A single lot of human HepaRG cells (Thermo Fisher Scientific, Frederick, MD) was used for the cell culture experiments. 96-well format collagen type I coated plates of human HepaRG cells were prepared using established methods. Briefly, cryopreserved HepaRG cells were thawed, plated at a density of approximately 100,000 cells/well in HepaRG Thaw, Plate, and General Purpose media (HPRG770, Thermo Fisher Scientific), and incubated for 48 hours. 0.5% DMSO was selected as vehicle control to balance the requisite need of DMSO in HepaRG cultures to maintain differentiation (for example, baseline metabolism, proportions of hepatocytes vs. cholangiocytes), while enabling further hepatic receptor pathway activation (for example, PXR and CAR) in response to chemical exposure. 48 hours after plating, the culture medium was replaced with HepaRG Serum-Free Incudtion Media. Cells were exposed to each test chemical in duplicate and maintained in CO2 incubators for another 48 hours. Chemical plates were thawed to room temperature and 200x concentrations of treatment groups were prepared. 8-point conentration-reponse curves were made with the highest exposure at 100 uM, followed by half-log dilutions, all in 0.5% DMSO. Each test plate contained variouse controls, induction positive controls (1mM phenobarbital), cytotoxicity positive controls ([…] aflatoxin B1), vehicle controls (0.5% DMSO), and total lysis controls (0.5% DMSO). Cell morphology images were taken using an Essen IncuCyte FLR automated microscope, with six 96-well plates imaged in about 24 minutes. Images were captured and exported and JPEG files. Spent culture media was transfered to black-well plates for the LDH assay, and remaining media was sorted at -80 C for later use. Cells were treated with RLT buffer and frozen until shipped for gene expression analysis. Total RNA was isolated from the cell suspension in 75 uL of Buffer RLT (Qiagen, Germantown, MD 20874) by Quintiles/Expression Analysis (Durham, NC) using a custom isolation procedure. Total RNA from each plate well was transferred to a preamplification plate. Fluidigm's 96.96 Dynamic ArrayTM (Fluidigm, Amsterdam, the Netherlands) technology was used for gene expression analyses by quantitative reverse transcription polymerase chain reaction (qRT-PCR, performed by Quintiles/Expression Analysis, Durham, NC)89. Standard TaqManTM Assays (Applied Biosystems/ThermoFisher Scientific, Foster City, CA) were used to assess the expression of 93 genes selected based on their selectivity and sensitivity to important hepatic receptors known to be modulated by environmental chemicals; importance in human hepatocyte functionality; and hepatotoxicity. […]

SMILES | outcome | AC50
CCc1ccc(C(=O)NN(C(=O)c2cc(C)cc(C)c2)C(C)(C)C)cc1 | inactive | –
CCC(C)Nc1c([N+](=O)[O-])cc(C(C)(C)C)cc1[N+](=O)[O-] (stereo not given) | inactive | –
CCOCN(C(=O)CCl)c1c(C)cccc1CC | – | 78.9 µM (active)
COP(=S)(OC)Oc1ccc(SC)c(C)c1 | inactive | –
COc1nn(CSP(=S)(OC)OC)c(=O)s1 | inactive | –
OCCOc1ccccc1 | inactive | –
CCCN(CCOc1c(Cl)cc(Cl)cc1Cl)C(=O)n1ccnc1 | – | 50 µM (active)
O=C(Nc1ccccc1)Nc1cnns1 | – | 50 µM (active)
CNC(=O)/C=C(\C)OP(=O)(OC)OC | inactive | –
O=C(O)COc1ccc(Cl)cc1Cl | inactive | –
O=[N+]([O-])/N=C1\NCCN1Cc1ccc(Cl)nc1 | – | 29.7 µM (active)
CC(C)(C)C(O)C(Oc1ccc(Cl)cc1)n1cncn1 (stereo not given) | inactive | 1.25 µM (active)
Clc1ccccc1-c1nnc(-c2ccccc2Cl)nn1 | inactive | –
CCC(C)(C)C(=O)OC1=C(c2ccc(Cl)cc2Cl)C(=O)OC12CCCCC2 | inactive | –
N#Cc1c(Cl)c(Cl)c(Cl)c(C#N)c1Cl | inactive | –
O=C(NC(=O)c1c(F)cccc1F)Nc1ccc(OC(F)(F)C(F)OC(F)(F)F)c(Cl)c1 (stereo not given) | inactive | –
CC1(c2ccc(Oc3ccccc3)cc2)OC(=O)N(Nc2ccccc2)C1=O (stereo not given) | – | 26.7 µM (active)
CCCN(CCC)c1c([N+](=O)[O-])cc(C(F)(F)F)cc1[N+](=O)[O-] | inactive | –
C[C@H]1[C@H](c2ccc(Cl)cc2)SC(=O)N1C(=O)NC1CCCCC1 | inactive | –
COP(=O)(OC)OC=C(Cl)Cl | inactive | –

SMILES | outcome | AC50
Cc1[nH]c(=O)n(C(C)(C)C)c(=O)c1Cl | inactive | –
CCOC1Oc2ccc(OS(C)(=O)=O)cc2C1(C)C (stereo not given) | – | 60.8 µM (active)
Oc1ccc(Cl)cc1Cc1ccccc1 | inactive | –
O=[N+]([O-])c1c(Cl)c(Cl)c(Cl)c(Cl)c1Cl | inactive | –
O=S(=O)(O)C(F)(F)C(F)(F)C(F)(F)C(F)(F)C(F)(F)C(F)(F)C(F)(F)C(F)(F)F | inactive | –
COP(=S)(OC)Oc1ccc([N+](=O)[O-])cc1 | inactive | –
O=C(O)CCCOc1ccc(Cl)cc1Cl | – | 20.5 µM (active)
CC[C@H](C)[C@H]1O[C@]2(C=C[C@@H]1C)C[C@@H]1C[C@@H](C/C=C(\C)[C@@H](O[C@H]3C[C@H](OC)[C@@H](O[C@H]4C[C@H](OC)[C@@H](O)[C@H](C)O4)[C@H](C)O3)[C@@H](C)/C=C/C=C3\CO[C@@H]4[C@H](O)C(C)=C[C@@H](C(=O)O1)[C@]34O)O2 (tested in a mixture with another compound) | – | 30.2 µM (active)
CN1CSC(=S)N(C)C1 | inactive | –
CNC(=O)Oc1cccc(N=CN(C)C)c1 | inactive | –
CC(C)(C)C(O)/C(=C\c1ccc(Cl)cc1Cl)n1cncn1 (stereo not given) | – | 50 µM (active)
O=S1OCC2C(CO1)C1(Cl)C(Cl)=C(Cl)C2(Cl)C1(Cl)Cl (stereo not given) | – | 53.9 µM (active)
N#CN | inactive | –
CNC(=O)CSP(=S)(OC)OC | inactive | –
C#CCN1C(=O)COc2cc(F)c(N3C(=O)C4=C(CCCC4)C3=O)cc21 | inactive | –
CC(C)N(C(=O)COc1nnc(C(F)(F)F)s1)c1ccc(F)cc1 | – | 19.4 µM (active)
CCC(C)(NC(=O)c1cc(Cl)c(C)c(Cl)c1)C(=O)CCl (stereo not given) | – | 85.1 µM (active)
CCN(CC)C(=O)SCc1ccc(Cl)cc1 | inactive | –
CC1(C)C(C=C(Cl)Cl)C1C(=O)OC(C#N)c1ccc(F)c(Oc2ccccc2)c1 (stereo not given) | inactive | –
